In all, about 350,000 compounds went through this assay and about 6,000 (1.7%) were called active. Roughly 5% stayed inconclusive and do not appear here. Only a selection was taken, and actives are over-represented in it overall. A number with no mark means an inactive call. Cut-off read from the data, not from the text of the source: active = CPE inhibition above about 20% (passing the limit was not always enough); inconclusive = no clear call, values can overlap the other calls; tested in BHK-21 cells.

The assay can be described thus: inhibitors of DENV2 cytopathic effect, primary screen, cell-based, plate reader, single concentration (AID 651640).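 Note: 0% = median of neutral control wells and 100% = median of positive control wells.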 The following applies: DENV2-infected cells, cytopathic effect rescue, at 9.99 µM, stronger effect = higher value. (In general: Cytopathic effects are the visible damage that an infection or toxin causes in cultured cells.)
On to `CCCNC(=O)N1CCC2(CC1)CN(Cc1ccccc1)[C@H](CO)c1[nH]c3cc(OC)ccc3c12`, for which the CPE inhibition is 8.24%.
For `CC/C=C/C(=O)N1CC2(CC(c3cccc(NC(=O)CC)c3)=NO2)C[C@H]1C(N)=O` (stereo partly drawn), the CPE inhibition was -7.83%.
To `COc1ccc(C#Cc2ccc3c(c2)[C@]2(C(=O)N3)[C@H](C(=O)N3CCCCCCC3)[C@H]3C(=O)O[C@H](c4ccccc4)[C@H](c4ccccc4)N3[C@@H]2c2ccc(O)cc2)cc1` belongs 16.4%; to `CCS(=O)(=O)Nc1ccc(C(=O)NCCSc2ccccc2)cc1`, 32% (active); to `CN(Cc1cccc2ncccc12)C(=O)CC1C(=O)NCCN1Cc1ccc(F)cc1` (stereo not drawn), 2.99%.
To `C[C@H](O)C#Cc1ccc2c(c1)O[C@H](CN(C)Cc1ccccn1)[C@@H](C)CN([C@@H](C)CO)S2(=O)=O` belongs 3.01%; to `CCN(CC(=O)NCC(=O)Nc1cccc(C)c1C)Cc1ccccc1`, 61.4% (active); to `C[C@H](CO)N1C[C@H](C)[C@H](CN(C)Cc2ccccc2)OCCCC[C@H](C)Oc2ccc(NC(=O)c3ccccc3)cc2C1=O`, -7.82%.
To `COc1ccccc1NC(=O)N[C@H]1CC[C@H](CCn2cc(-c3cccnc3)nn2)O[C@@H]1CO` belongs 7.27%; to `C[C@H]1CN([C@@H](C)CO)C(=O)c2cccc(NS(=O)(=O)c3ccc(F)cc3)c2O[C@@H]1CN(C)Cc1ccncc1`, 0.612%; to `C[C@H](CO)N1C[C@H](C)[C@H](CN(C)CC2CCCCC2)Oc2ccc(NC(=O)C3CCCCC3)cc2C1=O`, 0.912%.
For `O=C(C1CCCN(S(=O)(=O)c2ccccc2)C1)N1CCN(c2ccc(F)cc2)CC1` (stereo not drawn), the CPE inhibition was -0.979%.
With `COc1cc2c(cc1OC)CN(CC(=O)Nc1ccc(F)cc1)CC2`, the CPE inhibition is -5.5%.
Turning to `C[C@@H]1CN([C@H](C)CO)C(=O)c2cc(NC(=O)CCN3CCOCC3)ccc2O[C@H]1CN(C)Cc1ccc(Oc2ccccc2)cc1`, the CPE inhibition is 25.3% (active).
With `CCNC(=O)C[C@H]1CC[C@@H]2[C@H](COC[C@H](O)CN2C(=O)Nc2c(C)noc2C)O1`, the CPE inhibition was -1.85%.
On to `CC(C)[C@@H](C)/C=C/[C@@H](C)[C@H]1CC[C@@H]2[C@]1(C)CCC1[C@]23C=C[C@]2(C[C@@H](O)CC[C@]12C)N(c1ccc([N+](=O)[O-])cn1)O3` (stereo partly drawn), for which the CPE inhibition was -2.89%.
To `C[C@@H]1CN([C@H](C)CO)C(=O)c2cc(NC(=O)Cc3ccccc3)ccc2O[C@@H]1CN(C)CC1CCCCC1` belongs -0.335%.
In the case of `COCC(=O)N1[C@H](CO)[C@H](c2ccccc2C2=CCCCC2)[C@@H]1C#N`, the CPE inhibition is 5.95%.
Consider `C/C=C/c1ccc([C@@H]2[C@@H](CO)N(C(C)=O)[C@H]2CN(C)C(=O)CN(C)C)cc1`, for which the CPE inhibition is 8.38%.
Regarding `CC(=O)N1[C@H](CO)[C@H](c2ccccc2)C12CN(C(=O)c1ccccn1)C2`, the CPE inhibition is 3.27%.
As for `CC(=O)NCCNC(=O)c1cc(-c2cccc3ccccc23)nc2ccccc12`, the figure is 2.13%.
As to `CC1(C(=O)NCc2ccco2)Cc2c(-c3ccc4c(c3)OCO4)ccnc2O1` (stereo not drawn), the CPE inhibition is 7.65%.
For the compound `CCCCCCn1c(=O)n2n(c1=O)C[C@]1(OC(=O)NCc3ccc(OC)c(OC)c3)CN(S(=O)(=O)c3ccc(C)cc3)C[C@]1(O)C2`, the CPE inhibition was 33.2% (active).
In the case of `Cc1noc(C)c1NC(=O)Nc1ccc2c(c1)CC(=O)N([C@@H](C)CO)C[C@@H](C)[C@H](CN(C)C(=O)NC1CCCCC1)O2`, the CPE inhibition is 1.27%.
Turning to `CO[C@@H]1CN(C)C(=O)c2ccc(NS(=O)(=O)c3cccc(C)c3)cc2OC[C@@H](C)NC[C@H]1C`, the CPE inhibition was 10.6%.
Turning to `COCC(=O)Nc1ccc2c(c1)[C@H]1C[C@H](CC(=O)OC)O[C@@H](CO)[C@H]1O2`, the CPE inhibition is -10.3%.
Consider `COc1ccc2c3c(n(C)c2c1)[C@H](CO)N(C(=O)CC1CC1)CC31CCN(Cc2nccs2)CC1`, for which the CPE inhibition was -5.74%.
As for `COc1ccc2c3c([nH]c2c1)[C@H](CO)N(Cc1ccccc1Cl)CC31CN(C(=O)C2CC2)C1`, the figure is 53.5% (active); as for `COCC(=O)N(C)C[C@@H]1Oc2ncc(-c3ccccc3OC)cc2C(=O)N([C@@H](C)CO)C[C@@H]1C`, 0.798%.
Take `O=C(CN1CCOCC1)N[C@@H]1CC[C@H](CCNS(=O)(=O)c2ccccc2F)O[C@H]1CO`: the CPE inhibition was 28.5% (active).
Regarding `CCC(=O)N1CC2(C1)CN(Cc1ccccc1Cl)[C@@H](CO)c1[nH]c3cc(OC)ccc3c12`, the CPE inhibition is 1.97%.
On to `CCCCNc1c(-c2ccc(OC)c(Sc3ccc(OC)cc3)c2)nc2ccc(Cl)cn12`, for which the CPE inhibition is 30.7% (active).
To `COc1ccc(NC(=O)N(C)C[C@H]2OCCCC[C@H](C)Oc3ccc(NC(=O)NC4CCCCC4)cc3C(=O)N([C@@H](C)CO)C[C@@H]2C)cc1` belongs 76.4% (active).
Consider `O=S(=O)(c1ccccc1)N1CC[C@@H]2[C@@H](CO)Nc3ccc(C#Cc4cccc(F)c4)cc3[C@@H]21`, for which the CPE inhibition was 1.91%.
`C[C@H]1CCCCO[C@H](CN(C)CC2CC2)[C@@H](C)CN([C@@H](C)CO)C(=O)c2cc(NS(C)(=O)=O)ccc2O1`: the CPE inhibition was 2.25%.
With `CC(C)NC(=O)N(C)C[C@H]1Oc2c(NC(=O)Nc3ccc(F)cc3)cccc2C(=O)N([C@@H](C)CO)C[C@@H]1C`, the CPE inhibition is 10.9%.
Regarding `CC(=O)c1ccc(S(=O)(=O)NCC2CCN(C(=O)C(=O)c3cccs3)CC2)cc1`, the CPE inhibition is -2.02%.
As to `CC(=O)C1=C(C)N(Cc2ccccc2)C(=S)NC1c1cccc(Br)c1` (stereo not drawn), the CPE inhibition was -5.19%.
Take `Cc1noc(C)c1NC(=O)Nc1ccc2c(c1)C(=O)N([C@H](C)CO)C[C@H](C)[C@H](CN(C)Cc1ccc(C(=O)O)cc1)OCCCC[C@H](C)O2`: the CPE inhibition is 3.28%.
In the case of `OC[C@@H]1[C@H](c2ccc(C#Cc3ccccc3)cc2)[C@@H]2CN(Cc3cncnc3)CCCCN12`, the CPE inhibition is 4.64%.
For `C[C@H](CO)N1C[C@H](C)[C@H](CN(C)C(=O)Nc2ccc(C(F)(F)F)cc2)OCCCC[C@H](C)Oc2ccc(NC(=O)C3CCCCC3)cc2C1=O`, the CPE inhibition is 21.9% (active).
For the compound `C[C@@H]1CCCCO[C@@H](CN(C)C(=O)Nc2ccc(F)cc2)[C@H](C)CN([C@@H](C)CO)C(=O)c2cc(NS(C)(=O)=O)ccc2O1`, the CPE inhibition is -6.59%.
Regarding `COc1ccc(C(=O)NCCSc2ccccc2C)cc1`, the CPE inhibition is -6.82%.
Turning to `CN1OC[C@@H]2CN(C(=O)c3cccnc3)[C@H](c3ccc(N4CCCCC4)cc3)C[C@@H]21`, the CPE inhibition was 42.6% (active).
To `O=C(C[C@H]1CC[C@@H]2[C@H](COC[C@@H](O)CN2C(=O)Nc2cccc(F)c2)O1)NCc1ccccc1F` belongs 0.633%; to `COc1ccc(OC)c(/C(C)=N\NC(=O)c2cc3cc(Cl)ccc3n2C)c1`, 69.2% (active); to `C[C@@H]1CN([C@@H](C)CO)C(=O)c2cc(NC(=O)CCN3CCOCC3)ccc2O[C@H]1CN(C)C(=O)NC1CCCCC1`, -3.33%.
On to `CO[C@H]1CN(C)C(=O)c2ccc(NC(=O)C3CC3)cc2OC[C@H](C)N(C(=O)CN2CCOCC2)C[C@@H]1C`, for which the CPE inhibition was -2.69%.
`O=C(CSc1nc2ccccc2c(=O)n1-c1ccc(F)cc1)NC1CC1`: the CPE inhibition is -10.2%.
Regarding `CCC(=O)N1[C@@H](CO)[C@@H]2c3ccccc3N(C(=O)c3ccccc3F)C[C@@H]21`, the CPE inhibition is 26.9% (active).
For `C[C@H](NC(=O)C[C@@H]1C[C@@H]2c3cc(NS(=O)(=O)c4ccc(F)cc4)ccc3O[C@@H]2[C@@H](CO)O1)c1ccccc1`, the CPE inhibition is 2.95%.
Take `C[C@@H]1CN([C@H](C)CO)C(=O)c2cc(NC(=O)Cc3ccccc3)ccc2O[C@H]1CN(C)S(=O)(=O)c1cn(C)cn1`: the CPE inhibition was 0.292%.
For the compound `COCC(=O)Nc1ccc2c(c1)OC[C@@H](C)N(C(=O)c1cnccn1)C[C@H](C)[C@H](OC)CN(C)C2=O`, the CPE inhibition was -10.2%.
With `O=C(c1ccccc1)N1C[C@H]2[C@@H](c3ccccc31)[C@H](CO)N2Cc1ccccc1F`, the CPE inhibition was -4.2%.
For `COc1cccc(S(=O)(=O)N[C@H]2CC[C@@H](CC(=O)NCc3ccc(F)cc3)O[C@@H]2CO)c1`, the CPE inhibition was 2.23%.
For `C/C=C/c1ccc([C@H]2[C@@H](CO)N(C(=O)NCCC)[C@H]2CN(C)C(C)=O)cc1`, the CPE inhibition is -22.2%.
As to `COCC(=O)Nc1ccc2c(c1)OC[C@@H](C)N(C(=O)c1ccncc1)C[C@@H](C)[C@@H](OC)CN(C)C2=O`, the CPE inhibition is 13.2%.
As to `COc1cc2c(cc1OC)C(Nc1ccc(S(N)(=O)=O)cc1)=NC(C)(C)C2`, the CPE inhibition was 23.5% (active).
`CC(C)(C)[S@@](=O)N1Cc2cc(C(=O)N3CCOCC3)nc(-c3cccc(-c4ccc(C#N)cc4)c3)c2[C@H]1CCO`: the CPE inhibition is -2.86%.
As for `O=C(Cc1cccnc1)N1CC(=O)N2[C@@H](CO)[C@@H](c3ccc(C#CC4CCCCC4)cc3)[C@@H]2C1`, the figure is 6.08%; as for `C[C@H]1CCCCO[C@H](CN(C)Cc2ccccc2)[C@@H](C)CN([C@@H](C)CO)C(=O)c2cc(NC(=O)c3ccccc3)ccc2O1`, 48.2% (active).
Turning to `COc1ccc(NC(=O)N[C@@H]2CC[C@H](CCn3cc(-c4ccc(OC)cc4)nn3)O[C@@H]2CO)cc1`, the CPE inhibition is 3.46%.
For `COCC(=O)N1CC[C@@H]2[C@@H](CO)Nc3ccc(-c4ccc(C(=O)N(C)C)cc4)cc3[C@@H]21`, the CPE inhibition was 5.72%.
For `CCC(=O)N(C)C[C@H]1Oc2ncc(C#Cc3cccnc3)cc2C(=O)N([C@H](C)CO)C[C@H]1C`, the CPE inhibition was 4.92%.
As to `CC(=O)N(C)C[C@@H]1Oc2ncc(C#CCc3ccccc3)cc2C(=O)N([C@H](C)CO)C[C@H]1C`, the CPE inhibition is 13.5%.
Turning to `COc1ccc(Cn2cc(CN3CCS(=O)(=O)N(Cc4ccc(-c5cccc(Cl)c5)cc4)C(C)C3=O)nn2)cc1` (stereo not drawn), the CPE inhibition was 3.05%.
As for `CCCC/C=C/c1cccc2nncn12`, the CPE inhibition was 28.7% (active).
To `O=C(NCc1ccccc1Cl)[C@H]1[C@H](CO)[C@H]2Cn3c(cccc3=O)[C@H]2N1C(=O)C1CCC1` belongs -3.74%.

For the origin of these results see PubChem BioAssay AID651640 (Broad Institute, 2012).
